Only some compounds are listed: those with a hit (about 6% of all), similar ones and a draw of the others.
D1 antagonist – antagonists of human D1 dopamine receptor. HEK293 TREx D1 cells, calcium flux, dopamine EC80; stronger effect = lower value. activity change, negative = inhibition, % at 10 µM. 360,000 tested, 3.2% active; in the data active means activity change below about -30%; further: on the % scale 0 is the no-effect control and ±100 the full control effect
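Allosteric or orthosteric antagonism assessed as attenuation of the calcium response to EC80 dopamine, added 180 s after compound, in induced HEK293 Trex D1 cells loaded with no-wash calcium dye.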
D1 agonist – human D1 receptor agonism; P21728; HEK293 T-REx D1 cells, calcium flux, agonist mode; activation, % at 2 µM; 360,000 tested, 1% active; AID 504660; in the data active means activation above about 30%; further: 0% is about no effect
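Inducible HEK293 T-REx D1 cells, force-coupled to calcium signalling, were plated at 4000 cells/well with tetracycline and held overnight at 30 C. After no-wash calcium dye loading, compound-evoked calcium rise over 180 s flagged agonists.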
DRD3 agonist – D3 dopamine receptor (human) agonism; P35462; D3R DiscoveRx beta-arrestin cells, luminescence, 90 min; max activation, %; 410,000 tested, 0.58% active; AID 652048; in the data active means max activation above about 30%; further: 0% is about no effect
Target sequence (P35462 whole entry, looked up): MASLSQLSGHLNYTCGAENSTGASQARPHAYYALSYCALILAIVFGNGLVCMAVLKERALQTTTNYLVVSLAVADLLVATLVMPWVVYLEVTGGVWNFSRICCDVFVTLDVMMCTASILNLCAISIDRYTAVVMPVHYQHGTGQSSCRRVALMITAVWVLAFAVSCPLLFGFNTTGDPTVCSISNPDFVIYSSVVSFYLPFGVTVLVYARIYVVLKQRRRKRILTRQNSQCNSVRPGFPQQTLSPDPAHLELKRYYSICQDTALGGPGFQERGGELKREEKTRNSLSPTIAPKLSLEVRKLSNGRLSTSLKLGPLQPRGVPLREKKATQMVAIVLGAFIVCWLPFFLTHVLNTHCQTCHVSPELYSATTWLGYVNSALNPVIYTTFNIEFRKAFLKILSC
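Agonist mode: compounds and dopamine controls were applied to plated cells for 90 min at 37 degrees C after an overnight attachment at 1500 cells/well. Luminescent read-out followed 30 - 60 minutes at room temperature with DiscoveRx detection reagent.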
DRD3 antagonist – antagonists of human D3 dopamine receptor; D3R cells, DiscoveRx beta-arrestin luminescence, antagonist mode; stronger effect = lower value; max response, negative = inhibition, %; P35462; AID 652054; 360,000 tested, 2.5% active; in the data active means max response below about -50%; inconclusive means no clear call, values can overlap the other calls; further: on the % scale 0 is the no-effect control and ±100 the full control effect
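Cells plated overnight at 1500 cells/well, then exposed to library compounds with dopamine controls for 90 minutes at 37 degrees C. DiscoveRx reagent added for 30–60 minutes at room temperature; luminescence read, quantitative HTS format.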
D1 PAM – human D1 dopamine receptor positive modulation | 360,000 tested, 0.036% active | HEK293 TREx D1 cells, calcium flux, dopamine EC20 potentiation | P21728 | potentiation, % at 10 µM; in the data active means potentiation above about 30%; further: 0% is about no effect
Starred values were filed as active, the others as inactive; ? = inconclusive; . = not tested or not shown.

SMILES	D1 antagonist	D1 agonist	DRD3 agonist	DRD3 antagonist	D1 PAM
COCCn1c(C)cc(O)c(C(c2ccccc2)N2CCN(c3ccccc3)CC2)c1=O (centres undefined)	0.3	-0.8	-24.8	.	-1.8
NS(=O)(=O)c1ccc(NC(=S)NCc2ccccc2Cl)cc1	-8.9	8.6	-7.8	-67.8*	11.3
Cc1ccsc1C=C1C(=O)c2ccccc2C1=O	4.1	-1.0	-2.7	-56.1*	-1.2
Cc1ccccc1CCNC(=O)c1ccc(NC(=O)N2CC(C)Sc3ccccc32)cc1 (centres undefined)	7.9	1.7	3.5	.	-2.2
COCc1cc(C)nc(SCc2ccccc2Cl)c1C#N	7.2	6.4	-6.5	0.3	-1.4
COc1ccc(C)cc1NC(=O)CCN1CCN(c2ccccc2F)CC1	-45.1*	3.4	34.2*	?	-7.7
N#C/C(=C\c1ccc([N+](=O)[O-])o1)c1nc2ccccc2[nH]1	9.8	40.9*	45.4*	-28.9	-6.0
Cc1cc(OCC(=O)OCC(=O)c2ccc[nH]2)ccc1Cl	-34.3*	10.2	-2.4	2.2	-3.5
O=C(CNCc1ccc(Cl)cc1)Nc1ccc(C(=O)N2CCCCC2)cc1	-5.6	8.9	-10.8	-1.7	-10.5
O=C(Nc1ccc(F)cc1F)N1CCN(c2ccc(Cl)c(Cl)c2)CC1	-31.9*	27.8	-10.6	.	-3.2
O=C1C2C(C(=O)N1/N=C/c1cc(Br)cc([N+](=O)[O-])c1O)C1C=CC2C12CC2 (centres undefined)	-30.9*	5.0	-29.9	-69.6*	0.8
Cc1cccc(Nc2cc(C)nc3ccccc23)c1	-14.0	1.1	-4.6	16.7	-5.5
COCCn1c(SC(C)C(=O)NCC2CCCO2)nc2scc(-c3ccc(F)cc3)c2c1=O (centres undefined)	-42.2*	1.1	2.8	-13.0	-8.9
Cc1nnc(NCc2ccc(F)cc2)c2c1nnn2Cc1ccccc1Cl	3.1	2.0	5.4	.	-1.0
CNC(=O)c1ccc(OC2CSC2)cc1	-49.3*	1.7	0.5	7.3	-6.2
C(=C\c1ccco1)/C1=NN(c2ccccc2)C(c2ccco2)C1 (centres undefined)	6.7	44.6*	0.9	-1.5	-7.8
Cc1ccc(C)c(CSC2=NC(C)(C)Nc3ccccc32)c1	-82.7*	0.4	8.8	.	-9.9
O=C1C(=C(O)c2ccccc2)C(=O)c2ccccc21	7.0	1.5	-10.6	?	2.0
CCOc1ccc(-c2c(C(=O)N/N=C/c3ccsc3)nnn2-c2nonc2N)cc1	33.2	37.5*	5.1	9.7	2.5
COc1ccc(NC(=O)CSc2nc3c(c(=O)[nH]2)CCC3)cc1	-8.3	1.9	1.9	.	0.2
CNC(=S)N1N=C(c2ccc(Br)cc2)CC1c1ccc(OC)cc1 (centres undefined)	13.2	3.4	1.4	-12.6	4.7
COc1ccc([N+](=O)[O-])cc1NC(=O)CCN1CCN(c2ccccc2OC)CC1	-46.4*	1.2	5.8	-75.5*	-13.8
Cc1cccc(C)c1OCCCCn1c(C2CC(=O)N(c3ccc(F)cc3)C2)nc2ccccc21 (centres undefined)	-10.1	36.2*	-12.2	.	-0.5
Oc1c(Br)cc(Br)cc1/C=N/n1c(-c2ccccc2)n[nH]c1=S	-5.8	1.9	-3.6	-51.1*	-12.7
COc1ccc(C(=O)Nc2nnc(CC(=O)N/N=C/c3ccc(O)cc3O)s2)cc1	14.5	45.5*	.	.	-2.0
SMILES	D1 antagonist	D1 agonist	DRD3 agonist	DRD3 antagonist	D1 PAM
Cc1ccc(NC(=O)Cn2c(=O)n(CCCCCC(=O)NCc3ccc(F)cc3)c(=O)c3sccc32)cc1C	-0.3	5.1	-1.2	.	0.5
O=C(NC(=S)NNC(=O)c1ccccc1O)c1cccs1	19.8	2.1	37.0*	0.9	-5.2
Cc1ccc(C2Nc3ccccc3NC3=C2C(=O)OC(C)C3)cc1 (centres undefined)	-17.7	1.9	6.4	-4.9	-2.9
O=[N+]([O-])c1cc(Cl)cc(/C=N/n2cnnc2)c1O	-17.6	2.3	-11.6	-56.9*	0.6
COc1ccc(C2CC(=O)c3c(C)nc(N4CCN(C=O)CC4)nc3C2)c(OC)c1 (centres undefined)	-2.6	0.0	8.3	.	-3.9
CC1(C)NC(=O)N(CCCC(=O)Nc2ccc(C(F)(F)F)cc2)C1=O	-9.2	1.3	1.0	-0.3	-3.7
CC(=O)NC(c1cccc(F)c1)c1nc(-c2cnn(C)c2)cs1 (centres undefined)	.	.	-24.6	-52.7*	.

Screens: PubChem BioAssay, National Center for Advancing Translational Sciences (NCATS)
